A short description of assay [1]: compounds binding Alexa647 anti-His antibody – biochemical, small-molecule microarray, 635 nm fluorescence, artefact control for SMM control protein annotation, primary screen (AID 1128).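 Also: score merges feature fluorescence with signal-to-noise for each printed compound spot.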 The following applies: higher = more signal.
The test system of assay [2] is Human papillomavirus type 1a E7 protein (residues 1-88). Nature of the assay: HPV1a E7 small-molecule binders, primary screen, biochemical, small-molecule microarray, residues 1-88, 635 nm (AID 1129). The following applies: small-molecule microarray binding, fluorescence 635 nm; higher = more signal.
Assay [3] deals with Focal adhesion kinase 1 (Homo sapiens) (UniProt Q05397). Nature of the assay: PTK2 protein binding on printed compound slides – biochemical, small-molecule microarray, 635/667 nm fluorescence, BSA, DTT, primary screen (AID 1130).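 Also: composite of spot emission at 667 nm and signal to noise over triplicate slides.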 The settings on record: 635 nm fluorescence, higher = more signal.
Focal adhesion kinase 1 (Homo sapiens), sequence (Q05397 whole entry, looked up): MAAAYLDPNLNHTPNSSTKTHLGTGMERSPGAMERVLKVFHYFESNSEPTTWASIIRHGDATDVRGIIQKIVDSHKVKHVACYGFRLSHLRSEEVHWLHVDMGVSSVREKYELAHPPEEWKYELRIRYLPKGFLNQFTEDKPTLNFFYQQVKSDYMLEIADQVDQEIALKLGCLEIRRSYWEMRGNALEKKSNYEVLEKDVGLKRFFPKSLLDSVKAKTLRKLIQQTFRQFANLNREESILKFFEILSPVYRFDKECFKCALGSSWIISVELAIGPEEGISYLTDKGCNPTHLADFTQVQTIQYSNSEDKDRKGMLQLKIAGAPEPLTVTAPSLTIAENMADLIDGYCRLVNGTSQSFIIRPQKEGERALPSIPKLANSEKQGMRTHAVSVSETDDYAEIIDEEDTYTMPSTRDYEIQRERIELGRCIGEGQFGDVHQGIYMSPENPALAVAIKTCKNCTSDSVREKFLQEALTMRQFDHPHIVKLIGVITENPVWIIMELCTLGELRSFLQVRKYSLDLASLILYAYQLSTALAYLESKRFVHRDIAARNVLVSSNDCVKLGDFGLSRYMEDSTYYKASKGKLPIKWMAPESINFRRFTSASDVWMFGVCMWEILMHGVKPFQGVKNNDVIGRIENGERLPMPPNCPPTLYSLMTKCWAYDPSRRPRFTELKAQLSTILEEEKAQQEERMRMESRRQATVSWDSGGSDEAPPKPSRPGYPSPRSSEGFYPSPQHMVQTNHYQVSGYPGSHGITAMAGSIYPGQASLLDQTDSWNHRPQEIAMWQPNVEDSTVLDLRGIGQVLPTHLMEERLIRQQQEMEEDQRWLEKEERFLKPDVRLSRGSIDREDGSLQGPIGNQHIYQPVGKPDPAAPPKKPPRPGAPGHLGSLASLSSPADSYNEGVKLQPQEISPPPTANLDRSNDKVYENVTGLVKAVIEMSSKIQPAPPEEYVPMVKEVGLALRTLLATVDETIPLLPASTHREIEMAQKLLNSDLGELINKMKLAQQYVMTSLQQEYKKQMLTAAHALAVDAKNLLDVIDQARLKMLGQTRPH
Assay [4] concerns Fibrinogen (Alexa647-labelled). Nature of the assay: Alexa647-fibrinogen binding to printed small molecules – biochemical, small-molecule microarray, 635/667 nm fluorescence, artefact control for SMM control-protein annotation, profiling panel (AID 1131).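 Also: z-score merges 667 nm fluorescence with per-spot signal-to-noise over triplicate slides.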 The following applies: fibrinogen-A647 binding fluorescence, higher = more signal.
Assay [5] deals with Follistatin (Homo sapiens) (UniProt P19883). The experiment in a line: FST protein binding to printed compounds – biochemical, small-molecule microarray, 635/667 nm fluorescence, primary screen (AID 1132). The following applies: 635 nm fluorescence, higher = more signal.
Follistatin (Homo sapiens), sequence (P19883 whole entry, looked up): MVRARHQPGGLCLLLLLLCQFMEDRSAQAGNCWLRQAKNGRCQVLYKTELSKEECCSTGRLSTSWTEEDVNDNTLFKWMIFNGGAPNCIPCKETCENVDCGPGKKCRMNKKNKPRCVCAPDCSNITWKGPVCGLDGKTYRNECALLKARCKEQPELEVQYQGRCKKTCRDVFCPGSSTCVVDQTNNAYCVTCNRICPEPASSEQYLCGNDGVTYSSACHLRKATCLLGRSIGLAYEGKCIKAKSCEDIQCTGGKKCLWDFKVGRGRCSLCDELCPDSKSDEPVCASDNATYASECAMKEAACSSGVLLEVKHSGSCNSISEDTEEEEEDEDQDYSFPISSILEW
The target in assay [6] is Fibroblast growth factor 2 (Homo sapiens) (UniProt P09038). Nature of the assay: basic fibroblast growth factor binding to printed compounds – biochemical, small-molecule microarray, 635/667 nm fluorescence, primary screen (AID 1133). The following applies: FGF2, fluorescence 635/667, higher = more signal.
Fibroblast growth factor 2 (Homo sapiens), sequence (P09038 whole entry, looked up): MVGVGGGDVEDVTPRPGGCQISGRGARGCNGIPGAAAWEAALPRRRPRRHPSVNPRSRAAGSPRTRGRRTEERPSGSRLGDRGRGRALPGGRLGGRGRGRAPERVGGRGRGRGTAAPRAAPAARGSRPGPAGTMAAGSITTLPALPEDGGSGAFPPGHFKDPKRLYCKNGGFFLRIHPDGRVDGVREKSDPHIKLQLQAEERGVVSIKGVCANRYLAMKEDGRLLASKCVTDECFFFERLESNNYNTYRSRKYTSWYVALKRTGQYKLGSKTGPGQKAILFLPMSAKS
A short description of assay [7]: JC-1 mitochondrial potential readout, lung cancer cells – cell-based, A549, JC-1 fluorescence, basal, 24 h, 100 nL, profiling panel (AID 1138).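 Also: A549 lung adenocarcinoma cells under basal conditions with no added stimulus; test concentration not given here.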 The following applies: higher = more signal.
Another assay deals with Lefty1. Nature of the assay: Lefty1 protein binding to printed compounds – biochemical, small-molecule microarray, 635/667 nm fluorescence, primary screen (AID 1139). The settings on record: fluorescence 635/667, higher = more signal.
Assay [8] has as its system wheat germ agglutinin (Triticum aestivum), Alexa647-labelled. The experiment in a line: Alexa647-WGA lectin binding to printed small molecules – biochemical, small-molecule microarray, 635/667 nm fluorescence, artefact control for SMM control-protein annotation, profiling panel (AID 1140).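 Also: score merges 667 nm feature emission with signal to noise over triplicate slides.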 The settings on record: WGA-A647 binding, 635 nm fluorescence, higher = more signal.

The target of assay [9] is Luciferin 4-monooxygenase (Photinus pyralis) (UniProt P08659). The experiment in a line: inhibition of purified Photinus pyralis luciferase – biochemical, luminescence, purified enzyme, 2006 set, primary screen (AID 1141).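 Also: cell-free assay with purified firefly luciferase at 100 ng per well in PBS; test concentration not given here.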 The settings on record: purified firefly luciferase, SteadyGlo luminescence, 30 min; higher = more signal, called active from +8 up or from −8 down.
Luciferin 4-monooxygenase (Photinus pyralis), sequence (P08659 whole entry, looked up): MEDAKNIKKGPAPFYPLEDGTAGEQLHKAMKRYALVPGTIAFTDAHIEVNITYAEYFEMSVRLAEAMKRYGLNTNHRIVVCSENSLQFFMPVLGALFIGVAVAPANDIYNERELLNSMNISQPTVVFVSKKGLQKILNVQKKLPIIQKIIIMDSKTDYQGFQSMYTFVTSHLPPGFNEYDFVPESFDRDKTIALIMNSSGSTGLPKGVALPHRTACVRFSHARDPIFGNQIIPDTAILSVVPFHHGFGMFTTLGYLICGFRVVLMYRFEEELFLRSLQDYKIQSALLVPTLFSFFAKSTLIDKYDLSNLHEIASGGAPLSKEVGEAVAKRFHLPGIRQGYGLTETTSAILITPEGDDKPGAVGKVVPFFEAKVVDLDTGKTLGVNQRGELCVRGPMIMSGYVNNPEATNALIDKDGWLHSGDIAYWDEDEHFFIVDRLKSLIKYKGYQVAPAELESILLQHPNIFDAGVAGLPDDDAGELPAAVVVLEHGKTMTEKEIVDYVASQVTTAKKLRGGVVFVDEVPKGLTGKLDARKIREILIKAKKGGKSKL

The source made the active and inactive calls.

Turning to `C=C[C@@H](O)[C@H]1CC(c2ccccc2)=NO1`, the composite z-score is 0.103 in assay [1]; -0.565 in assay [2]; -0.0062 in assay [3]; -0.0611 in [4]; -0.16 in assay [5]; -0.121 in [6]. In addition, the composite z-score in the assay with Lefty1 was -0.0793; in assay [8], -0.288. In addition, the z-score in assay [7] was 1.12; in assay [9], -1.53 (inactive).

Consider `COC(=O)[C@]1(Cc2ccccc2CN=[N+]=[N-])N=C(c2ccc(OCCCO)cc2)O[C@@H]1c1ccccc1`, for which the composite z-score in [1] was 0.652; in [2] it was -1.81; in assay [3] it was -0.435; in [4], 0.0713; in assay [5], -0.562; in [6], -0.782. For the same compound, the composite z-score is -0.429 in the assay on Lefty1 and 0.441 in assay [8]. For the same compound, the z-score in [7] was -0.0525; in [9] it was -1.02 (inactive).

As for `C=C(CCCC)/C(=C/C[C@@H](OC(=O)c1ccncc1)c1ccccc1OCCO)c1cc(C(=O)OC)ccc1OC`, the composite z-score came out at 2.82 in [1]; 1.22 in [2]; 1.38 in assay [3]; 0.979 in [4]; 0.549 in [5]; 0.213 in [6]. Also, the composite z-score in the assay with Lefty1 turned out to be 0.444; in [8], 1. Also, the figures for the z-score in assay [7] and in [9] were 3.24 and -1.76 (inactive), respectively.

For `C[C@H]1ON(c2ccccc2)[C@@H](c2ccccc2)[C@@H]1C(=O)N1C(=O)OC[C@@H]1c1ccccc1`, the composite z-score in assay [1] came out at 0.143; in assay [2], 0.718; in assay [3], 0.784; in assay [4], 0.894; in assay [5] it was 1.12; in assay [6], 0.986. In addition, the composite z-score in the assay with Lefty1 stood at 0.5; in assay [8], 0.014. The results for the z-score in [7] and in [9] were -0.21 and 0.422 (inactive), respectively.

`O=C1O[C@H](c2ccccc2)[C@H](c2ccccc2)N2[C@H]1[C@@H](C(=O)N1CCN(c3ncccn3)CC1)[C@]1(C(=O)Nc3ccc(C#CCCO)cc31)[C@H]2c1ccccc1OCCO`: the composite z-score in assay [1] amounted to 1.55; in assay [2] it was 1.2; in assay [3] it was 0.358; in assay [4], 0.869; in assay [5] it was 0.618; in assay [6], 1.29. The values for the composite z-score (in the assay with Lefty1; in assay [8]) were 0.151 and 1.02, respectively. Further, the results for the z-score in assay [7] and in assay [9] were 0.91 and -0.682 (inactive), respectively.

As for `O=C1O[C@@H](c2ccccc2)[C@@H](c2ccccc2)N2[C@@H](c3ccc(O)cc3)[C@]3(C(=O)Nc4ccc(C#CC5(O)CCCCCC5)cc43)[C@@H](C(=O)N3CCN(c4ncccn4)CC3)[C@H]12`, the composite z-score came to 1.69 in [1]; 1.22 in assay [2]; 0.56 in assay [3]; 0.925 in assay [4]; 0.642 in [5]; 0.385 in [6]. Moreover, the figures for the composite z-score (in the assay on Lefty1; in assay [8]) were 0.441 and 0.601, respectively. The values for the z-score in assay [7] and in assay [9] were -0.243 and 1.04 (inactive), respectively.

In the case of `COC(=O)[C@@]1(Cc2ccc(OC)cc2)[C@H]2c3cc(C(=O)N4CCCC4)n(CCF)c3C[C@H]2CN1C(=O)c1ccccc1`, the composite z-score in [1] is 2.31; in assay [2], 1.17; in assay [3] it was 0.896; in assay [4], 1.04; in assay [5], 0.411; in assay [6], -0.0251. Besides, the composite z-score with Lefty1 was -0.3; in [8] it was 1.06. Moreover, the z-score in assay [7] is -1.32; in assay [9], 1.49 (inactive).

For `O=C1O[C@H](c2ccccc2)[C@H](c2ccccc2)N2[C@H]1[C@@H](C(=O)NC[C@H](O)c1ccccc1)[C@]1(C(=O)Nc3ccccc31)[C@H]2c1ccccc1OCCO`, the composite z-score in assay [1] worked out at 2.24; in [2], 1.22; in [3] it was 0.271; in [4], 0.916; in [5] it was 0.455; in [6], 0.538. Besides, the composite z-score with Lefty1 amounted to 0.799; in [8], 0.356. The z-score in assay [7] is -0.789; in [9], -11 (active).

Take `COc1ccc([Si](C)(C)[C@H]2[C@H](CCn3cc(CCO)nn3)O[C@@]3(C(=O)N(Cc4cccc(N5C(=O)c6cccc7cccc5c67)c4)c4ccccc43)[C@@H]2C)cc1`: the composite z-score in assay [1] came out at 0.246; in assay [2], 1.05; in assay [3], 0.124; in assay [4], 0.497; in assay [5], 0.958; in [6], 0.691. Further, the composite z-score with Lefty1 was determined as 1.21; in assay [8], 0.878. Further, the z-score was -0.338 in [7] and -1.54 (inactive) in assay [9].

As for `C=CCNC(=O)[C@H]1[C@@H]2C(=O)O[C@@H](c3ccccc3)[C@@H](c3ccccc3)N2[C@@H](c2ccc(OCCO)cc2)[C@]12C(=O)N(C(=O)OCCOC)c1ccc(C#CC3=CCCCC3)cc12`, the composite z-score came out at 1.56 in [1]; 1.2 in assay [2]; 0.485 in [3]; 0.968 in assay [4]; 1.17 in [5]; 1.25 in assay [6]. Also, the composite z-score was determined as 0.949 in the assay with Lefty1 and 1.17 in [8]. In addition, the values for the z-score in assay [7] and in assay [9] were -0.615 and -1.77 (inactive), respectively.

As to `COC(=O)[C@@]1(Cc2ccc(OC)cc2)[C@H]2c3cc(C(=O)N4CCCC4)n(CCc4ccc(O)c(OC)c4)c3C[C@H]2CN1C(=O)c1ccccc1`, the composite z-score in assay [1] is 0.772; in assay [2] it was 0.23; in [3], 0.717; in assay [4], 0.219; in assay [5], -0.625; in [6], -0.46. Moreover, the composite z-score is -1.78 with Lefty1 and 0.0523 in assay [8]. In addition, the figures for the z-score in assay [7] and in [9] were -0.0583 and 0.551 (inactive), respectively.

As to `C[N+](C)(C)CCCC[C@@H]1NC(=O)[C@H]2C[C@@H](C(=O)NCCCCCCN)[C@@H](c3cccc(OCCO)c3)N2C1=O`, the composite z-score in [1] was determined as 0.711; in assay [2], 1.21; in [3], 0.209; in assay [4], 0.704; in assay [5], 1.4; in assay [6] it was 1.51. Besides, the composite z-score in the assay on Lefty1 came out at 1.67; in assay [8] it was 1.13. In addition, the figures for the z-score in assay [7] and in assay [9] were -0.798 and 0.815 (inactive), respectively.

As to `CCCNC(=O)[C@@]1(Sc2ccc(C)cc2)CC(=O)N(Cc2ccccc2)[C@@H]1c1ccc(CO)cc1I`, the composite z-score is 0.381 in [1]; 0.561 in [2]; 0.0147 in assay [3]; -0.122 in assay [4]; 1.38 in assay [5]; 1.16 in assay [6]. Besides, the composite z-score turned out to be 0.427 in the assay on Lefty1 and 0.996 in [8]. Moreover, the z-score is 0.651 in assay [7] and 0.0043 (inactive) in assay [9].

On to `CCCN1C(=O)[C@@H]2Cc3c([nH]c4ccccc34)[C@@H](c3cccc(O)c3)N2C1=O`, for which the composite z-score in assay [1] was -0.147; in assay [2], 0.483; in assay [3], 0.131; in assay [4] it was 0.321; in [5], 0.374; in [6], 0.428. In addition, the values for the composite z-score (in the assay with Lefty1; in assay [8]) were 0.287 and -0.0455, respectively. The figures for the z-score in [7] and in assay [9] were 0.233 and 0.718 (inactive), respectively.

`C=C(COC)C(=O)CC[C@H](OC(=O)c1ccccc1-c1ccccc1C(=O)O)c1ccc(OCCO)cc1`: the composite z-score in assay [1] amounted to 2.56; in assay [2] it was 1.08; in [3], 0.033; in [4], 0.879; in assay [5], 1.42; in assay [6], 1.35. Further, the figures for the composite z-score (in the assay with Lefty1; in assay [8]) were 1.59 and 0.564, respectively. Moreover, the z-score in assay [7] is -0.66; in [9], -2.22 (inactive).

As to `CCCC=C(CCC)[C@@H](NS(=O)(=O)c1cccc2cccnc12)c1ccc(C(=O)OC)cc1`, the composite z-score in assay [1] turned out to be 1.4; in assay [2], 0.36; in [3], 0.542; in assay [4], 0.395; in [5] it was 1.31; in assay [6], 0.33. Further, the composite z-score was 0.162 in the assay on Lefty1 and -0.0663 in assay [8]. In addition, the values for the z-score in assay [7] and in assay [9] were 0.0272 and 2.48 (inactive), respectively.

(Values after PubChem BioAssay.)
